High-throughput results deposited in PubChem BioAssay by National Center for Advancing Translational Sciences (NCATS).
In the library only some 2.4% were active in any assay of this set; here they are far more common.
D2 PAM-1: positive allosteric modulators of human D2 dopamine receptor; HEK293 T-REx D2, calcium flux, EC20 dopamine potentiation; potentiation, % at 10 µM; AID 485347; P14416; 340,000 compounds, 0.34% hits;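 active = potentiation over 3 SD above the plate norm, cut at about 30% in these data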; also: 0% is about no effect
Target sequence (P14416 whole entry, looked up): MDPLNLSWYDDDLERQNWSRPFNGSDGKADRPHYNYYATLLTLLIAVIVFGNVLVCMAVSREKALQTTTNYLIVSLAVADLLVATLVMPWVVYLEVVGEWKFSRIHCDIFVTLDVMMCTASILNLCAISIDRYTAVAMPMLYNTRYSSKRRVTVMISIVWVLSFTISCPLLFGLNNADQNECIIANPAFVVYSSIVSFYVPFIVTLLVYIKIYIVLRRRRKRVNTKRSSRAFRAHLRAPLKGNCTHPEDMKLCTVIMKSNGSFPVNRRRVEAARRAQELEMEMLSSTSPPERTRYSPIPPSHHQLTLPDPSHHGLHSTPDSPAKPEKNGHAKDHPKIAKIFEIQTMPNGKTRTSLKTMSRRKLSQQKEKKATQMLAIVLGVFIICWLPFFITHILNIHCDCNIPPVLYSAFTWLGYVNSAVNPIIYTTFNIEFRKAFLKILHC
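Tetracycline-induced HEK293 T-REx cells force-coupled to calcium signalling expressed D2; compounds were pin-added after a 10 s baseline, read kinetically 180 s, then an EC20 dopamine challenge followed with a further 180 s calcium read.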
D2 PAM-2: human D2 receptor positive allosteric modulation; P14416; DiscoveRx D2 beta-arrestin cells, luminescence, 90 min; 100% = 57 uM dopamine signal; potentiation, % (no concentration beside the values); 360,000 compounds, 0.23% hits; in the data active = potentiation above about 50%; inconclusive = mostly about 30% to 49%
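D2 cells co-treated with compound plus 50 nM dopamine (EC20) for 90 min at 37 deg C to detect potentiation. Beta-arrestin recruitment was read as enzyme-fragment luminescence after 1 h at ambient temperature. Full response was set by 57 uM dopamine.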
D2 antag: antagonizes the human D2 dopamine receptor; 340,000 compounds, 2% hits; HEK293 TREx D2 cells, calcium flux, dopamine EC80; P14416; inhibition, % at 10 µM; in the data active = inhibition above about 30%; inactive = below that, where a call was filed; also: 0% is about no effect
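Read-out: kinetic calcium fluorescence (1 cycle/s) in inducible HEK293 T-REx D2 cells after an EC80 dopamine addition that followed 180 s compound preincubation. Loss of the dopamine response indicates antagonism.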
D2 ag-1: D2 dopamine receptor (human) agonism. HEK293 T-REx D2 cells, calcium flux agonist mode. P14416. 340,000 compounds, 0.53% hits. activation, % at 2 µM;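 active = activation over 3 SD above normal in the single-dose calcium agonist read, cut at about 30% in these data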; also: 0% is about no effect
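Tetracycline-induced HEK293 Trex cells with D2 receptor force-coupled to calcium signaling, plated overnight at 30 C and loaded with no-wash calcium dye. Calcium flux read kinetically for 180 s after compound addition; responses flag agonists.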
D2 ag-2: activates the human D2 dopamine receptor; P14416; DiscoveRx PathHunter D2 beta-arrestin, luminescence, 90 min; 100% = 57 uM dopamine signal; activation, % (test concentration not listed); 360,000 compounds, 0.084% hits; AID 624465; in the data active = activation above about 40%; inconclusive = between about 15% and that limit
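DiscoveRx PathHunter D2 beta-arrestin cells (2,100/well) attached overnight, then compound-stimulated 90 min at 37 C in HBSS/10 mM HEPES/0.1% Tween-20 buffer; beta-galactosidase complementation read by luminescence after 1 h at ambient temperature. Dopamine 57 uM final (EC100) as control.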
* = called active by the depositor; ? = inconclusive; · = no result given.

SMILES | D2 PAM-1 | D2 PAM-2 | D2 antag | D2 ag-1 | D2 ag-2
COc1cc(/C=C/C(=O)OCC(=O)NC(=O)NC(C)C)ccc1OCC#N | 3 | -7 | 46* | 0 | -3
COc1ccc(-n2c(N)c(-c3nc4ccccc4n3C)sc2=S)cc1 | -5 | 3 | 34* | 0 | -3
CCCc1nnc(NC(=O)c2nc(S(=O)(=O)Cc3cccc(C)c3)ncc2Cl)s1 | 30* | -26 | -13 | -1 | -8
Cc1ccc(Cn2c(=N)c(C(=O)NCc3ccco3)cc3c(=O)n4ccccc4nc32)cc1 | -25 | -43 | 83* | -1 | -3
CC(OC(=O)/C=C/c1ccccc1)C(=O)N1CCc2ccccc21 (configuration not stated) | -4 | -3 | 30* | · | 1
COc1cccc(C(=O)NC(=S)Nc2ccc(N3CCCC3)cc2)c1 | -5 | -8 | 57* | 0 | 0
CCCSCCCNC(=O)CN1C(=O)CCn2nc(-c3cn(C)c4ccccc34)cc21 | · | · | · | 1 | ·
O=C(Nc1cc(=O)c2ccccc2o1)N1CCOCC1 | 31* | -9 | -2 | 1 | -1
CC[C@@]1(C(=O)OC)N[C@H](CN(C)C(=O)c2ccc(C(C)(C)C)cc2)[C@@H]2C(=O)N(Cc3ccccc3)C(=O)[C@@H]21 | · | 2 | · | · | 2
CCOc1ccc(NC(=O)CSc2oc(-c3ccco3)nc2S(=O)(=O)c2ccc(Cl)cc2)cc1 | 12 | · | · | 0 | ·
COc1cc(NC(=O)C2CCC(CNc3c(N4CCC(C)CC4)c(=O)c3=O)CC2)cc(OC)c1 (configuration not stated) | 30* | -7 | 16 | 0 | -2
Cc1cccc2c1-c1sc(C(=O)N3CCN(c4ccccc4)CC3)cc1CO2 | -11 | · | · | 0 | ·
CCCOc1ccc(CNC(=O)c2cc3ccccn3n2)cc1 | 10 | · | · | 0 | ·
CCc1cccc(CC)c1NC(=O)/C(C#N)=C/c1ccccc1C(F)(F)F | -20 | 96* | -2 | -1 | 10
COc1cc(Br)c(CCNC(=O)c2ccco2)cc1OC | -4 | -6 | 36* | 0 | -2
O=C(N/N=C/C=C/c1ccccc1[N+](=O)[O-])c1cccs1 | -22 | -18 | 39* | -1 | 1
COc1ccc(Cl)cc1NC(=O)c1noc2c1CCCC2 | 18 | -4 | 31* | 1 | -6
CCC1CN(C(=O)Nc2cccc3c2CCCC3)c2ccccc2O1 (configuration not stated) | 3 | · | · | 0 | ·
Cc1cccc(Nc2nc(N)c([N+](=O)[O-])c(N3CCN(C)CC3)n2)c1 | -30 | -35 | 55* | -1 | -5
Cc1ccc(-c2noc(-c3ccccc3NC(=O)C3CC(=O)N(c4ccc(C)cc4)C3)n2)cc1 (configuration not stated) | 7 | · | · | -2 | ·
CCOC(=O)c1cc2c(=O)n3ccccc3nc2n(CCOC)c1=NC(=O)C(C)(C)C | -11 | 11 | -14 | 0 | -1
CCCn1c(SCC(=O)N2CCN(C(=O)c3ccco3)CC2)nc2ccccc2c1=O | -2 | 5 | 31* | 1 | -2
CC(=O)c1cccc(OCC(O)CNCC2CCCCC2)c1 (configuration not stated) | -18 | -13 | -14 | 0 | 2
Cc1ccc(NC(=O)CN2C(=O)NC(C)(c3ccc(Cl)cc3)C2=O)cc1 (configuration not stated) | 1 | -6 | -7 | 3 | -3
CCOc1ccccc1NC(=O)C1CCN(S(=O)(=O)c2ccc3[nH]c(=O)oc3c2)CC1 | 13 | · | · | 0 | ·
SMILES | D2 PAM-1 | D2 PAM-2 | D2 antag | D2 ag-1 | D2 ag-2
CCOC(=O)C1(CCc2ccccc2)CCN(Cc2ccc(OC)cc2)CC1 | -18 | -12 | 20 | 1 | -5
COc1ccccc1CNC(=O)Cn1c(=O)nc(-c2ccccc2F)c2cc(Cl)ccc21 | 3 | · | · | -3 | ·
CCN1CCN(c2nc3ccccn3c(=O)c2/C=C(\C#N)S(=O)(=O)c2ccccc2)CC1 | -5 | -21 | 34* | -1 | -8
Fc1ccc(N2CCN(C3CCC(c4ccccc4)CC3)CC2)cc1 (configuration not stated) | -18 | 0 | 53* | 12 | -4
O=S(=O)(c1ccc(-c2csc(-c3cccnc3)n2)cc1)N1CCCCC1 | -4 | 16 | 37* | 1 | 4
CCOC(=O)c1sc(NC(=O)c2cc(CC)on2)c(C(=O)OCC)c1C | 2 | · | · | · | ·
CC(=O)N1c2c(cc(Br)cc2S(=O)(=O)NCc2ccccc2)CC1C (configuration not stated) | · | -9 | 0 | -3 | 4
CC(C)(C)NC(=O)C1c2ccccc2Oc2ccccc21 | 12 | 7 | 47* | 0 | -4
O=S(=O)(c1cccc(NC(=S)Nc2ccc(Br)cc2Cl)c1)N1CCOCC1 | 9 | -22 | 38* | 0 | -8
CC(=O)Nc1ccc(S(=O)(=O)N2CCN(Cc3csc(C)n3)CC2)cc1 | 9 | 53* | -7 | 0 | -5
CSc1ccc(/C=C(\C(=O)O)c2ccc(S(=O)(=O)N3CCCC3)s2)cc1 | 4 | 0 | 36* | 0 | 9
COc1nc(OC)nc(N2CCCCCC2)n1 | 4 | -4 | 33* | -1 | 0
O=[N+]([O-])c1nn(-c2ccc3c(c2)OCCO3)n(O)c1=NC1CCCCCC1 | 5 | 85* | -13 | 0 | ?
COc1ccc(C(=O)C2CCCN(Cc3cccn3-c3ccccn3)C2)cc1F (configuration not stated) | 20 | -3 | · | · | -3
Cc1ccc(S(=O)(=O)N(C)/N=C/c2ccc(C(=O)O)cc2)cc1 | -3 | 2 | 30* | 0 | -4
CC(Oc1ccc(Br)cc1)C(=O)Nc1ccc(S(=O)(=O)Nc2nccs2)cc1 (configuration not stated) | 2 | -3 | -3 | 2 | -2
CCOC(=O)c1cc(-c2ccc(F)cc2)n(CCC(=O)NC2CCC(C)CC2)c1C (configuration not stated) | -4 | · | · | · | ·
CCC(=O)N1CCc2cc(S(=O)(=O)CCC(=O)Nc3ccc(CC)cc3)ccc21 | 0 | -1 | 2 | 1 | 0
Cc1cc(NC(=O)CSc2nc(-c3ccco3)cc(C(F)(F)F)n2)no1 | -2 | -18 | 36* | 2 | -4
COCCNCCOc1ccccc1-c1ccccc1 | 20 | -32 | 8 | -1 | 4
COc1cccc(CNS(=O)(=O)c2ccc(N3CCCCS3(=O)=O)cc2)c1 | -5 | · | · | 0 | ·
Cc1ccc(S(=O)(=O)NC(=O)Nc2cccc([N+](=O)[O-])c2)cc1 | 1 | -8 | 68* | 0 | 1
Cc1ccccc1CN1CCN(CC(=O)NCc2ccccc2Cl)C1=O | -8 | · | · | 0 | ·
COc1ccccc1NS(=O)(=O)c1cccc(C(=O)NCC(c2ccco2)N2CCCC2)c1 (configuration not stated) | -27 | -23 | 63* | 1 | 1
Cc1nc2c(C(=O)NCCC(C)C)cnn2c(C)c1Cc1c(F)cccc1Cl | -9 | · | · | 1 | ·
CCCCCCOC(=O)C(C#N)c1nc2ccccc2nc1N1CCCCC1 (configuration not stated) | 35* | -7 | -11 | -2 | -1
